Hits are enriched below; roughly 10% of the tested compounds scored in any of these assays.
BAZ2B block: BAZ2B (human) inhibition | Q9UIF8 | Potency, µM (series often up to 114 µM), without a hit: at the top dose activity change, negative = inhibition, most hits filed as inhibitors | AlphaScreen BAZ2B-H3K14Ac peptide displacement | AID 504333 | 4.4% of 360,000 active; note: % is set by controls: 0 for no effect and ±100 for the full control effect; nearly all actives have a fitted effect of over 60% in size
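AlphaScreen luminescence quantifies BAZ2B engagement of H3K14Ac peptide; the protein and biotinylated peptide are both at 50 nM final, buffer PBS pH 7.4 with 0.01% Tween-20, all steps at room temperature.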
JMJD2A Tudor: blocks the human JMJD2A Tudor domain | O75164 | AlphaScreen JMJD2A-Tudor / H3K4me3 peptide binding | Potency, µM (doses to about 114 µM), for the others: at the highest dose activity change, negative = inhibition, hits mostly inhibitors | 4.4% of 390,000 active; note: % is set by controls: 0 for no effect and ±100 for the full control effect; nearly all actives have a fitted effect of over 50% in size
GLS inhibitor: inhibitors of human glutaminase (GLS). AID 624170. GLS enzymatic activity, qHTS titration. Potency, µM (top dose mostly 45.5 µM), for inactives: at the top dose activity change, negative = inhibition, actives largely listed as inhibitors. 0.21% of 410,000 active; note: % is set by controls: 0 for no effect and ±100 for the full control effect
Target sequence (O94925 whole entry, looked up): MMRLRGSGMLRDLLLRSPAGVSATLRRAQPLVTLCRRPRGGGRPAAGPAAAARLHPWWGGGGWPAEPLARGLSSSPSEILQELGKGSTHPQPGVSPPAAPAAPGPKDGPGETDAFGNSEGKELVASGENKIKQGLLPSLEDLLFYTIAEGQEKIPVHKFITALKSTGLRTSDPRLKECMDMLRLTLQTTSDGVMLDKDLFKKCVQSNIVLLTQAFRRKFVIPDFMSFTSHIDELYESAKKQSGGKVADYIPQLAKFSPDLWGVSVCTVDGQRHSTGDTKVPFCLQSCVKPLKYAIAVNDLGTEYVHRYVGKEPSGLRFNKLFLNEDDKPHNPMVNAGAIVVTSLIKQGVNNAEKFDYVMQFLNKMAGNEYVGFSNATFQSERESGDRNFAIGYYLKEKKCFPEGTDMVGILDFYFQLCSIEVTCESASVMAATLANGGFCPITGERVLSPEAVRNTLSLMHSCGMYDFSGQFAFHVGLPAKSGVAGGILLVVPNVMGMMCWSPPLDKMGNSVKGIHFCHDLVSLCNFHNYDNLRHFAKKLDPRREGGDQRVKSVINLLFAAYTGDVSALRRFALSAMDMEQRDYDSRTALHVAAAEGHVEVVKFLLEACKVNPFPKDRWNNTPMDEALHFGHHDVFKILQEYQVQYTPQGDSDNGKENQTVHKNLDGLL
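Read-out is an Amplex red fluorescence increase coupled through glutamate oxidase and HRP, measured before and after 30 min room-temperature incubation. hKGA is in 45 mM KH2PO4 (pH 8.2) with 0.02% Tween-20; glutamine added as 1mM solution.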
HP1b binding inh: blocks HP1-beta chromodomain binding to methylated histone tails. AlphaScreen HP1-beta / biotin-H3K9me3 peptide binding. P83916. AID 540317. 0.56% of 390,000 active. Potency, µM (doses to about 114 µM), for inactives: at the top dose activity change, negative = inhibition, actives largely listed as inhibitors; note: nearly all actives have a fitted effect of over 70% in size
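Compound inhibition of the preformed complex between 50 nM HP1-beta and 50 nM biotinylated H3K9me3 peptide was read by AlphaScreen. Buffer was PBS pH 7.4 with 0.01% Tween-20. Incubations ran 30 min at room temperature, with 10 ug/mL donor/acceptor beads.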
G9a inh: G9a (human) methyltransferase inhibition | G9a H3K9 monomethylation, AlphaScreen, 2 h | Potency, µM (titrated, usually from 102 µM), for inactives: top-dose activity, negative = inhibition, usual class: inhibitors | 8.8% of 350,000 active | Q96KQ7 | AID 504332; note: % is set by controls: 0 for no effect and ±100 for the full control effect; nearly all actives have a fitted effect of over 75% in size
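G9a (20 nM) preincubated 15 min RT with compounds, then 500 nM biotinylated H3K9 peptide and 20 uM SAM added; 2 h RT reaction. Monomethyl-H3K9 product detected by AlphaScreen with anti-H3K9me1 antibody, streptavidin donor and anti-rabbit IgG acceptor beads.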
* hit, by the source's call; ? = inconclusive; . = not tested or not shown; ! = a repeat was not active; [ ] = remark or other dose. Calls come from the whole dose curve; as a rule, active = well fitted curve in the direction sought with a large enough effect; inconclusive = small, poorly fitted or top-dose-only effect, or another doubt; inactive = no such curve, though single readings can be large; an effect the other way counts as inactive or inconclusive. Potency is the fitted concentration of half-maximal effect.

SMILES	BAZ2B block	JMJD2A Tudor	GLS inhibitor	HP1b binding inh	G9a inh
Cn1c(O)c(C(=O)c2ccccc2F)c(=O)n(C)c1=O	-30%	-17%	-2%	28%	11µM*
COc1ccc(CCNCc2ccc(OC)c(OC)c2OC)cc1	79µM*	3.2µM*	-12%	?	14µM*
CCOC(=O)c1ccc(-n2c(N)c(C(=O)NCC3CCCO3)sc2=S)cc1 (centres undefined)	?	?	-17%	14µM*	10µM*
Nc1c2c(nc3sc4c(c13)CCCC4)CCCCC2	-8%	79µM*	6%	-33%	?
O=C1NC(=O)C(Cc2cccs2)C(=O)N1	-5%	?	50%	32%	?
Cc1ccc(N2C(=O)NC(=O)C(CCc3ccccn3)(Cc3ccc(F)cc3)C2=O)cc1 (centres undefined)	-15%	5%	-12%	39%	-1%
COc1ccc(CCN(C)Cc2ccc(F)cc2F)cc1OC	?	4µM*	9%	?	10µM*
Oc1ccc(CC2CC3CCN2CC3)cc1O (centres undefined)	-2%	28µM*	-6%	-30%	?
Oc1cccc2cccnc12	10µM*	?	?	-2%	17%[59 µM]
CCN1C(=O)C(=Cc2ccc(N3CCOCC3)o2)C(=O)N(CC)C1=S	40µM*	-34%	1%	-8%	.
Cc1[nH]c2ccc(OCc3ccccc3)cc2c1CCN	?	?	14%	?	50µM*
O=c1c2ccccc2nc(CNc2ccccc2)n1-c1ccccc1	-12%	-24%	8%	45%	32µM*
CCn1c(C)cc(/C=C2\C(=O)NC(=O)N(c3ccccc3C)C2=O)c1C	-34%	-3%	0%	31%	?
Cc1ccc(/C=C/C(=O)C2C(=O)c3ccccc3C2=O)cc1	12%	-12%	15%	22%	?
Cc1c(N=Nc2c(O)n(-c3ccc(Br)cc3)c(=O)[nH]c2=O)c(=O)n(-c2ccccc2)n1C	28µM*	35µM*	14%	28%	.
C1CCC2S[C@H]3CCCCC3NC2C1 (some centres undefined)	0%	0%	4%	29%	-5%
COc1ccc2o/c(=N\O)c(C(=O)Nc3ccc(C)cc3)cc2c1	-4%	-22%	25%	22%	50µM*
COC(=O)C1=C(c2ccc(F)cc2F)C[C@@H]2CC[C@H]1N2C(=O)NCCO	10%	-9%	-4%	35%	4%[2.33 µM]
C[N+]1(C)CCC(OC(=O)C(c2ccccc2)c2ccccc2)CC1	.	?	1%	17%	6.7µM*!
CCOC(=O)c1c(N)n(CCCOC(=O)c2ccco2)c2nc3ccccc3nc12	2%	-8%[11.4 µM]	-16%	61%	-32%[12.7 µM]
CC1=Nc2ccccc2/C1=C/c1c(O)[nH]c(=O)[nH]c1=O	?	-14%	0%	8%	79µM*
COc1ccc(NC2Oc3cc4c(cc3C(c3cc(OC)c(OC)c(OC)c3)C2C)OCO4)cc1 (centres undefined)	.	56µM*	7%	?	.
COc1ccc(Nc2c(-c3cc(Br)ccc3O)nc3ncccn23)cc1OC	14µM*	20µM*	2%	?	10µM*
CCOc1ccc(-n2c(CC)nc3ccccc3c2=O)cc1	11%	-6%	-12%	39%	18%
CCOC(=O)[C@]12Cc3c(cc(OC)c(OC)c3OC)[C@H]1N(C1CCCCC1)C(=O)c1ccccc12	.	.	0%	.	.
SMILES	BAZ2B block	JMJD2A Tudor	GLS inhibitor	HP1b binding inh	G9a inh
OC(c1cccc(Cl)c1)(c1cccc(Cl)c1)C1CN2CCC1CC2 (centres undefined)	-1%	-9%	-19%	25%	23%[0.501 µM]
O=[N+]([O-])c1cc(O)c(O)c([N+](=O)[O-])c1	?	-21%	29%	20%	7.9µM*!
C[C@]12CC[C@H]3[C@@H](CCC4=CC(=O)CC[C@@H]43)[C@@H]1CC[C@@H]2O	.	-6%	-12%	54%	-16%[59 µM]
CCn1ccnc1CN1CCCC(C(=O)c2cc(F)ccc2OC)C1 (centres undefined)	-39%	-21%	5%	-11%	7.1µM*
COC(=O)[C@H]1[C@H]2C[C@@H]3c4[nH]c5cc(OC)ccc5c4CCN3C[C@H]2C[C@@H](OC(=O)/C=C/c2cc(OC)c(OC)c(OC)c2)[C@@H]1OC	?	28µM*	3%	-22%	8.9µM*
C=CCn1c(O)c(C(CC)=Nc2ccccc2NC(C)=O)c(=O)[nH]c1=O	-11%	-22%	0%	59%	1.4µM*
C=CCN1C(=O)NC(=O)/C(=C/c2c(CCN(C)C(=O)c3ccccc3)cc3c(c2OC)OCO3)C1=O	-37%	-20%	-2%	41%	?
O=c1[nH]c(=O)n(Cc2ccco2)c(O)c1C=NCc1cccs1	?	-23%	-9%	-1%	-37%[59 µM]
CCN(CC)c1ccc(N=Cc2c(O)n(CCc3ccc(OC)c(OC)c3)c(=O)[nH]c2=O)cc1	-3%	-29%	37%	4%	7.1µM*
Oc1cc(Cl)cc(Cl)c1Cl	-1%	-17%	4%	28%	8%[0.501 µM]
CN1C(=O)C(=Cc2cn(CC#N)c3ccccc23)C(=O)N(C)C1=O	-5%	-18%	7%	29%	-17%
NP(N)(=O)NC(=O)c1ccc(F)cc1	.	.	6%	.	-50%[12.7 µM]
O=C(O)CC1OCC=C2CN3CCC45C6=CC(=O)C(=O)C([N+](=O)[O-])=C6NC4C1C2CC35 (centres undefined)	?	2.5µM*!	-14%	55%	.
CCCCCSc1cc(OC)c(CCN)cc1OC	?	?	-10%	-31%	-13%[59 µM]
CC1CC(C)(O)CC(C(O)CC2CC(=O)NC(=O)C2)C1=O (centres undefined)	.	-3%	18%	29%	.
Cn1cccc1/C=C1\C(=O)NC(=O)N(Cc2ccco2)C1=O	56µM*	56µM*	?	45µM*	?
CC(ON1CC1(C(F)(F)F)C(F)(F)F)(C(N)=O)C(N)=O (centres undefined)	9%	-1%	1%	40%	-10%[59 µM]
Fc1ccc(CCNCc2ccccc2Cl)cc1	4%	3%	-7%	40%	2%[12.7 µM]
O=C(N/N=C/c1c(O)n(Cc2ccc(F)cc2)c(=O)[nH]c1=O)c1ccccc1	79µM*	?	12%	41%	1%
CCC(=NCc1ccco1)c1c(O)n(C2CCCCC2)c(=O)[nH]c1=O	?	-31%	0%	-1%	?
O=[N+]([O-])c1cccc2c([N+](=O)[O-])cccc12	?	-12%	-2%	23%	3%[0.501 µM]
FC(F)(F)c1ccc(CNCCc2c[nH]c3ccccc23)cc1	?	?	6%	10%	13%
CCC(=O)Nc1cc(C(=O)O)ccc1S(=O)(=O)c1ccc(C)cc1	?	?	172%	8%	45µM*
CCOP(=O)(OCC)C(O)c1ccc(Br)cc1 (centres undefined)	-3%	-4%	-1%	48%	15%[59 µM]
Cn1c(O)c(/C=N/N2CCCCC2)c(=O)[nH]c1=O	5%	-6%[57.1 µM]	30%	42%	-2%[59 µM]
COC(=O)c1ccccc1N=Cc1c(O)[nH]c(=O)[nH]c1=O	23%	10%	-7%	64%	?
Cc1ccc2c(c1)=NC(=O)/C(=C/c1c(O)[nH]c(=O)[nH]c1=O)C=2	-12%	-16%	-10%	31%	?
CCCCn1c(O)c(C(C)=Nc2ccc(OCC)cc2)c(=O)[nH]c1=O	-25%	-21%	-6%	15%	?
